Data on 9 compounds can be found in PubChem BioAssay (Tox21).

Structures are written as SMILES. “And” between values parts separate entries of the source, which are not always exact repeats. Identical values can stand only once. Unmarked numbers belong to inactive results. Records with an inconclusive call do not appear. The source made the active and inactive calls. Unless noted, calls follow the shape of the dose curve; as a rule, active = well fitted curve in the direction sought with a large enough effect in the repeat runs; inconclusive = weak or mixed curves; inactive = no such curve, though single readings can be large; an effect the other way counts as inactive or inconclusive.

Experiment [1] addresses Thyrotropin receptor (Homo sapiens) (UniProt P16473). The experiment can be described thus: qHTS assay to identify small molecule antagonists of the thyroid stimulating hormone receptor (TSHR) signaling pathway (AID 1259385; calls by dose curve; also: nearly all actives have a fitted effect of over 20% in size). The method in brief: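 TSHR-HEK293 cells (800/well) plated 18 h, then compounds with Ro20-1724 and TSH at 1.5 ng/mL final, 30 min at room temperature. cAMP quantified by HTRF (cAMP-d2/anti-cAMP-cryptate, 1 h); 15 concentrations in triplicate.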
A general note: In qHTS, concentration-response curves come from the screen itself.

Experiment [2] in a line: qHTS assay to identify small molecule agonists of the estrogen receptor alpha (ER-alpha) signaling pathway in the presence of an antagonist - cell viability counter screen (AID 1259386).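 Also: series mostly up to about 92 µM; cells exposed to compounds for 22 h at 37 °C before the viability read; nearly all actives have a fitted effect of over 30% in size.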 The method in brief: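 Cell viability in VM7Luc4E2 cells (endogenous full-length ER-alpha) measured by CellTiter-Fluor fluorescence in the same wells as the luciferase screen. Cells pre-cultured 5 days in charcoal-stripped serum, then treated 22 h with compounds at 15 concentrations plus 10.0nM ICI-182,780.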

Experiment [3] deals with Progesterone receptor (Homo sapiens) (UniProt P06401). Put plainly: qHTS assay to identify small molecule agonists of the progesterone receptor (PR) signaling pathway (AID 1346784; calls by dose curve; also: nearly all actives have a fitted effect of over 30% in size). The method in brief:
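Agonist mode, quantitative HTS format in a HEK 293T line expressing a UAS-controlled beta-lactamase reporter; 16 hr compound exposure at 37C in 2% charcoal-stripped FBS, then LiveBLAzer B/G FRET fluorescence.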

Experiment [4] has the same target. Put plainly: qHTS assay to identify small molecule antagonists of the progesterone receptor (PR) signaling pathway (AID 1346795; active = well fitted inhibition curve with a large enough effect in the signal ratio in the repeat runs, not every such curve was filed as active; the % refers to the signal ratio). The procedure, abridged: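 HEK293T PR-UAS-bla reporter cells in charcoal-stripped serum (2%) received compound after a 6 hr settling period, followed by R5020 agonist at 1 nM final; 16 hr incubation preceded the FRET substrate step and fluorescence measurement.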

Experiment [5] is described as follows: qHTS assay to identify small molecule antagonists of the progesterone receptor (PR) signaling pathway - cell viability counter screen (AID 1346798). Also: nearly all actives have a fitted effect of over 50% in size. Also: potency is read from the fitted curve at half-maximal effect. The method in brief: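 Same-well multiplex: after 16 hr at 37C with compound and R5020 stimulation, HEK293T cells carrying a UAS-bla reporter received LiveBLAzer substrate (2 hr RT), then CellTiter-Glo (30 min RT) for luminescent viability.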

The nature of experiment [6]: qHTS assay to identify small molecule agonists of the progesterone receptor (PR) signaling pathway - cell viability counter screen (AID 1346799; calls by dose curve; also: nearly all actives have a fitted effect of over 45% in size). The procedure, abridged:
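Counter screen for cytotoxicity: compound-treated PR-UAS-bla HEK293T cells (16 hr, 37C, 5% CO2) were assayed with CellTiter-Glo, luminescence measured after 30 min at room temperature.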

A short description of experiment [7]: qHTS assay to identify small molecule antagonists of the TGF-beta/Smad signaling pathway - cell viability counter screen (AID 1346824). Also: nearly all actives have a fitted effect of over 50% in size. The method in brief: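 SBE-bla HEK 293T cells, incubated overnight, then compound plus 0.25 ng/mL TGF-beta1 (stock added) for 5 hr at 37 C. Viability was read in the same wells by CellTiter-Glo luminescence after 30 min at room temperature.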

A short description of experiment [8]: qHTS assay to identify small molecule agonists of the TGF-beta/Smad signaling pathway - cell viability counter screen (AID 1346829). Also: top concentration of the series differs between compounds; nearly all actives have a fitted effect of over 45% in size. The procedure, abridged: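 Compound-treated SBE-bla HEK 293T cells (5 hr, 37 C) were assessed for viability with CellTiter-Glo in parallel with the reporter read.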
A short description of experiment [9]: qHTS assay to identify small molecule agonists of the TGF-beta/Smad signaling pathway (AID 1346859; active = well fitted activation curve with a large enough effect in the signal ratio in the repeat runs, not every such curve was filed as active; the % refers to the signal ratio; also: series mostly up to about 77 µM). The method in brief:
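Smad-responsive beta-lactamase reporter cells (HEK 293T) received compounds from DMSO stocks after overnight attachment, were incubated 5 hr, then treated 2 hr with FRET substrate before dual-emission fluorescence measurement (405 nm excitation).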

Experiment [10] is described as follows: Caspase-3/7 induction in HepG2 cells by small molecules, qHTS assay (AID 1346978). Also: nearly all actives have a fitted effect of over 15% in size. The procedure, abridged: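 Wild-type HepG2 cells, 2,000/well, settled 5 hr at 37 C and 5% CO2, then compound-treated for 17 hr; caspase-3/7 activity read by luminescent Caspase-Glo 3/7 after 30 min at room temperature.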
Experiment [11] can be described thus: Caspase-3/7 induction in CHO-K1 cells by small molecules, qHTS cell viability counter screen (AID 1346979). Also: nearly all actives have a fitted effect of over 35% in size. The procedure, abridged: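 In the same wells as the caspase read, viability of compound-treated wild-type CHO-K1 cells was assessed using CellTiter-Fluor, added after 16hr at 37C and measured by fluorescence following 1hr further incubation.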
A short description of experiment [12]: Caspase-3/7 induction in CHO-K1 cells by small molecules, qHTS assay (AID 1346980). Also: nearly all actives have a fitted effect of over 15% in size. The method in brief:
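Wild-type CHO-K1 cells exposed to compounds for 17hr at 37 C, 5% CO2. Caspase-3/7 activity then measured by Caspase-Glo 3/7 luminescence after 30min at room temperature.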

Experiment [13] can be described thus: Caspase-3/7 induction in HepG2 cells by small molecules, qHTS cell viability counter screen (AID 1346981). Also: series mostly up to about 92 µM; nearly all actives have a fitted effect of over 30% in size. The method in brief: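 Wild-type HepG2 cells, 2,000/well, settled 5 hr at 37 C, 5% CO2 before compound addition. Viability read by CellTiter-Fluor fluorescence, reagent added after 16 hr compound exposure, then 1 hr at 37C, in the same wells as the caspase read.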

The target in experiment [14] is Nuclear receptor subfamily 1 group I member 2 (Homo sapiens) (UniProt O75469). The experiment can be described thus: Human pregnane X receptor (PXR) small molecule agonists, qHTS assay (AID 1346982). Also: nearly all actives have a fitted effect of over 35% in size. The procedure, abridged: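 PXR-Luc HepG2 reporter cells (CYP3A4-driven luciferase) in 5% charcoal-stripped FBS medium, plated 5 h before compound addition, then treated 24 h at 37C. Luciferase read by ONE-Glo luminescence after 30 min at room temperature.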
Chain of Nuclear receptor subfamily 1 group I member 2 (Homo sapiens) (O75469 whole entry, looked up): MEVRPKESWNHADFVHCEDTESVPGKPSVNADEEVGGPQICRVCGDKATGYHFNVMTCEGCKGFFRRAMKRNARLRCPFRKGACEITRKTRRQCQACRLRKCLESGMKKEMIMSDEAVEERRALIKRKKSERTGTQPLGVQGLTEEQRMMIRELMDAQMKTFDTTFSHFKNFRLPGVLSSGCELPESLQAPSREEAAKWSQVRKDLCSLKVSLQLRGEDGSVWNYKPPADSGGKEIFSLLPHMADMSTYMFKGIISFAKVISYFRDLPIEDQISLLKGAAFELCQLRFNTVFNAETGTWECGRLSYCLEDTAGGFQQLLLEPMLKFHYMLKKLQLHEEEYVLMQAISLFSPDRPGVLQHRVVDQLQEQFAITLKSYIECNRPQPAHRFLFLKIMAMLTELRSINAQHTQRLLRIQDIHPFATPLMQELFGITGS

Experiment [15] can be described thus: Human pregnane X receptor (PXR) small molecule agonists, qHTS cell viability counter screen (AID 1346977). Also: nearly all actives have a fitted effect of over 50% in size. The procedure, abridged:
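Measures live-cell protease fluorescence (CellTiter-Fluor) in PXR-Luc HepG2 cells treated 24hr with compounds at 37C. Cells had 5hr to attach before pin transfer of DMSO solutions.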

For experiment [16], the target named is Nuclear receptor subfamily 1 group I member 2 (Rattus norvegicus) (UniProt Q9R1A7). Put plainly: Rat pregnane X receptor (rPXR) activation by small molecules, qHTS assay (AID 1346983). Also: nearly all actives have a fitted effect of over 20% in size. The conditions noted are these: rPXR luciferase reporter cells, One-Glo luminescence, 24 h; max activation: active compounds read high. The procedure, abridged: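 Cell-based rPXR activation assay: rPXR cells, 2,000 per well, rested 5hr at 37 C, then exposed to compounds in DMSO for 24 hr at 37 C. Luciferase activity read by One-Glo luminescence after 30 min at room temperature.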
Chain of Nuclear receptor subfamily 1 group I member 2 (Rattus norvegicus) (Q9R1A7 whole entry, looked up): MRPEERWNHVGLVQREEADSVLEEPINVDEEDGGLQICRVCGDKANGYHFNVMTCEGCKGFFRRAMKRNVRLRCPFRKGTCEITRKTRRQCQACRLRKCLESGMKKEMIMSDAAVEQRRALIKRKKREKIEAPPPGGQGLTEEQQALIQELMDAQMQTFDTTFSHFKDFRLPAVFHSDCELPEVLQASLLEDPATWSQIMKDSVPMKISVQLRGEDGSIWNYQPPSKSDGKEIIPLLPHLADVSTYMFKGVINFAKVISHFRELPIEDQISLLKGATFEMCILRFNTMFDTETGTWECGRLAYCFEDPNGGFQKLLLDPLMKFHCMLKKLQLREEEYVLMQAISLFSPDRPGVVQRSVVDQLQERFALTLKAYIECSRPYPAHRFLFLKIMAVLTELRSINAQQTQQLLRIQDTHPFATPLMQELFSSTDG

For experiment [17], the target named is Thyrotropin-releasing hormone receptor (Homo sapiens) (UniProt P34981). The experiment can be described thus: qHTS assay to identify small molecule antagonists of the thyrotropin-releasing hormone receptor (TRHR) signaling pathway (AID 1346877; active = well fitted inhibition curve with a large enough effect in the repeat runs, not every such curve was filed as active; also: series mostly up to about 51 µM). The method in brief:
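TRHR-expressing HEK293 cells loaded with calcium dye for 2 h at 37 C; compounds pre-incubated 5 min at room temperature before TRH challenge at 1 nM final. Intracellular calcium fluorescence read kinetically for 3 min; 15 concentrations in triplicate.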

The target is the same in experiment [18]. Put plainly: qHTS assay to identify small molecule agonists of the thyrotropin-releasing hormone receptor (TRHR) signaling pathway (AID 1346891; calls by dose curve; also: series mostly up to about 58 µM). The method in brief:
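Agonist-mode calcium mobilisation screen: TRHR-transfected HEK293 cells cultured overnight (18 h), dye-loaded for 2 h at 37 °C, exposed to compounds, and monitored by fluorescence for 3 min.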

Experiment [19] deals with Nuclear receptor subfamily 1 group I member 2 (Homo sapiens) (UniProt O75469). Put plainly: CYP3A4 induction through human pregnane X receptor (PXR) by small molecules, qHTS assay (AID 1346984). Also: nearly all actives have a fitted effect of over 40% in size. The procedure, abridged:
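DPX-2 HepG2 cells carrying a PXR response element and CYP3A4-promoter luciferase construct, treated with compounds 24 hr at 37C. Then P450-Glo CYP3A4 Luciferin-IPA substrate (3uM final) for 3 hr at 37C, One-Glo added, luminescence read.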

Experiment [20] shares this target. Put plainly: Human pregnane X receptor (PXR) activation by small molecules, qHTS assay (AID 1346985). Also: nearly all actives have a fitted effect of over 40% in size. The method in brief: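 DPX-2 cells (HepG2 co-transfected with a PXR response element and a CYP3A4-promoter luciferase construct) were seeded at 2,000 per well, rested 5 hr at 37C, then exposed to DMSO-dissolved compounds for 24 hr. Activation was read as luciferase luminescence.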
% is scaled to controls: 0 for no effect and ±100 for the full control effect.

Chain of Progesterone receptor (Homo sapiens) (P06401 whole entry, looked up): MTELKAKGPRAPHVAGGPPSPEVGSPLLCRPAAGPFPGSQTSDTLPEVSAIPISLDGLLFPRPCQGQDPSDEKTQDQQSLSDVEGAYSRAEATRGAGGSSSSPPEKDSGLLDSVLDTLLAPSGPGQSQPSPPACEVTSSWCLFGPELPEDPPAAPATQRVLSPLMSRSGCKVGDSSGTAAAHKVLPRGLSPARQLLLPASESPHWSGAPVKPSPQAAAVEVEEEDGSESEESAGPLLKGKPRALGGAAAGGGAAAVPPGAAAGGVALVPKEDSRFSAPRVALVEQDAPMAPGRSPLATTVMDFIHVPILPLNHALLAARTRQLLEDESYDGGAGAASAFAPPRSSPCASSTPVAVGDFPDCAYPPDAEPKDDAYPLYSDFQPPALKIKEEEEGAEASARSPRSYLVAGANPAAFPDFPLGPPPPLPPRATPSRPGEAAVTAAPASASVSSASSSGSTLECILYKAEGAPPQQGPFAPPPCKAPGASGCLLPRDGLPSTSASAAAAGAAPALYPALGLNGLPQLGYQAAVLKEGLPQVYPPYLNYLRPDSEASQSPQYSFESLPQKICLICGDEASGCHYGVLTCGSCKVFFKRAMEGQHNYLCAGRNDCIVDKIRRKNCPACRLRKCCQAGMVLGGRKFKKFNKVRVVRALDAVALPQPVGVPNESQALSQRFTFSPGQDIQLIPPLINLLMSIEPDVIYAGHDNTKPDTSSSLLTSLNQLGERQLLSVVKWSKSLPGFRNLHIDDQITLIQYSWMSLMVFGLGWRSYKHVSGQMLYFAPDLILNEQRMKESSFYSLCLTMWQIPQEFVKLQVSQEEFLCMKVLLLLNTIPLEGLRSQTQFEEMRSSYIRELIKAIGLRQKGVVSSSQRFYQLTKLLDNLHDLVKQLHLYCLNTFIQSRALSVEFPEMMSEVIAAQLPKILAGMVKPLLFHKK
Chain of Thyrotropin receptor (Homo sapiens) (P16473 whole entry, looked up): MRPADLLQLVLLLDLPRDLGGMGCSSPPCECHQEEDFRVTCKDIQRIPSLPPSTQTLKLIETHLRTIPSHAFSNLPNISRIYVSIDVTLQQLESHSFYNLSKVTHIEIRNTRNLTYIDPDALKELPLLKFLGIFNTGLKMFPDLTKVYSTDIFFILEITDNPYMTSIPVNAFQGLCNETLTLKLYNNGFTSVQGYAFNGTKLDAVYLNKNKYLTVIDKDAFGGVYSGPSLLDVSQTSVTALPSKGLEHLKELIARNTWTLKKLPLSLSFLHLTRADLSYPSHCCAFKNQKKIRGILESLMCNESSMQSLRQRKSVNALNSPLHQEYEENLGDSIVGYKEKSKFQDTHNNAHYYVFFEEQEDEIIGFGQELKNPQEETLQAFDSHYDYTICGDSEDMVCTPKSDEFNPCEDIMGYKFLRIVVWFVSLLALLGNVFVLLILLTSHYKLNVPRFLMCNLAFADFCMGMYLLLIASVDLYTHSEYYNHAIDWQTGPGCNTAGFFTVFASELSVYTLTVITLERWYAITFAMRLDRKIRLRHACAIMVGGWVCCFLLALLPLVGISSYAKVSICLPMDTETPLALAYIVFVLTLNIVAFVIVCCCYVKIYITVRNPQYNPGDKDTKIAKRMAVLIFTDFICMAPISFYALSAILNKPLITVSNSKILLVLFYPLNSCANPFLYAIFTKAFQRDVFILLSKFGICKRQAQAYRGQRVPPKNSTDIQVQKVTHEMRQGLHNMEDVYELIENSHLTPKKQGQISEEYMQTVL
Chain of Thyrotropin-releasing hormone receptor (Homo sapiens) (P34981 whole entry, looked up): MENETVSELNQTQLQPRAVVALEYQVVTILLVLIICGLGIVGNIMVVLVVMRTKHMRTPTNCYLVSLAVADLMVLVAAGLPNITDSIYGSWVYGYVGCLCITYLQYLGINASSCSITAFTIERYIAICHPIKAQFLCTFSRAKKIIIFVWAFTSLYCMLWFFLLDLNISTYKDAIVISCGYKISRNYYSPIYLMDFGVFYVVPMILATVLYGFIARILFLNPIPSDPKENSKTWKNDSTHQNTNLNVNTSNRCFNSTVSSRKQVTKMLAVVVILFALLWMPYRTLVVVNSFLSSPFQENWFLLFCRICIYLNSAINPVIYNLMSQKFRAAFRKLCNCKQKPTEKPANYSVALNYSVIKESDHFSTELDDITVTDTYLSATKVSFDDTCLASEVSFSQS

With `CCOS(C)(=O)=O`, the Potency result in experiment [1], in experiment [2], in experiment [3], in [4], in experiment [5] and in [6] was “inactive” throughout. The Potency entry in experiment [7], in experiment [8], in [10], in experiment [11], in experiment [12] and in [13] was “inactive” throughout. In [14], the Potency entry was “inactive”. Further, the compound was called inactive in experiment [9].
With `O=NN1CCCCCC1`, the Potency entry in [1], in [2], in experiment [3], in [4], in [5] and in [6] was “inactive” each time. In addition, the Potency result in experiment [7], in [8], in experiment [15], in experiment [10], in experiment [11] and in experiment [12] was “inactive” throughout. Moreover, the Potency result in experiment [13] and in experiment [14] was “inactive” in each case. Also, the compound was classed as inactive in experiment [9].
As to `C=CCN1CC[C@]23c4c5ccc(O)c4O[C@H]2C(=O)CC[C@@]3(O)[C@H]1C5`, the Potency result in experiment [1], in experiment [2], in experiment [3], in experiment [4], in experiment [5] and in experiment [6] was “inactive” in each case. Further, the Potency result in experiment [7], in experiment [8], in experiment [15], in experiment [10], in experiment [11] and in experiment [12] was “inactive” each time. For the same compound, the Potency entry in [13] is “inactive”. The outcome in [9] was inactive. The max activation in experiment [16] was -2.21% and -3.34%.
In the case of `N#CCc1ccccc1`, the Potency entry in [1], in experiment [2], in experiment [3], in experiment [4], in [6] and in experiment [7] was “inactive” throughout. Also, the Potency result in [8], in [17], in [18], in experiment [15], in [10] and in [11] was “inactive” in each case. The Potency entry in [12] and in experiment [13] was “inactive” in each case. The compound was classed as inactive in experiment [9].
With `CCCCCCCCOC(=O)c1ccc(C(=O)OCCCCCCCC)c(C(=O)OCCCCCCCC)c1`, the Potency entry in [1], in [2], in [3], in [4], in [6] and in experiment [8] was “inactive” each time. The Potency entry in [15], in experiment [10], in experiment [11], in [12], in experiment [13] and in experiment [14] was “inactive” throughout. The Potency in experiment [5] is 27.6 µM (active). Besides, the outcome in [9] was inactive.
With `Cn1sc(Cl)cc1=O`, the Potency entry in experiment [1], in experiment [2], in experiment [3], in experiment [4], in experiment [5] and in experiment [7] was “inactive” in each case. The Potency entry in experiment [8], in experiment [17], in experiment [18], in experiment [15], in experiment [10] and in experiment [11] was “inactive” each time. Moreover, the Potency result in experiment [12], in [13], in experiment [14], in [19] and in experiment [20] was “inactive” throughout. In [9], the compound was called inactive. Further, the max activation in experiment [16] is -5.85%.
As for `Brc1ccccc1`, the Potency result in experiment [1], in experiment [2], in [3], in experiment [4], in [5] and in experiment [6] was “inactive” throughout. Also, the Potency entry in [7], in experiment [18], in experiment [15], in experiment [10], in experiment [11] and in experiment [12] was “inactive” throughout. In addition, the Potency result in experiment [13] and in experiment [14] was “inactive” each time. The result in experiment [9] was inactive.
For `CCCCN=C=O`, the Potency result in experiment [1], in [2], in experiment [3], in experiment [4], in [6] and in experiment [7] was “inactive” each time. Also, the Potency entry in [8], in experiment [17], in experiment [18], in experiment [15], in experiment [10] and in experiment [11] was “inactive” throughout. Moreover, the Potency entry in experiment [12], in experiment [13] and in experiment [14] was “inactive” throughout. Moreover, the compound was called inactive in [9].
In the case of `C[C@H]1CNCCc2ccc(Cl)cc21`, the Potency result in experiment [1], in experiment [2], in experiment [3], in experiment [4], in [5] and in experiment [7] was “inactive” in each case. For the same compound, the Potency result in experiment [8], in experiment [17], in experiment [15], in experiment [10], in experiment [11] and in [12] was “inactive” in each case. Moreover, the Potency entry in experiment [13] and in [14] was “inactive” in each case. For the same compound, the compound was called inactive in experiment [9].
